Assay results from PubChem BioAssay (Tox21).
Records with an inconclusive call do not appear. A number with no mark means an inactive call. Activity calls are given as the source filed them. Calls come from the whole dose curve; as a rule, active = well fitted cell-killing curve with a large enough effect in the repeat runs; inconclusive = weak or mixed curves, or effect the other way; inactive = flat fitted curve, though single readings scatter.

Assay: cAMP Responsive Elements (CRE) small molecule antagonists, cell-based qHTS assay: qHTS cell viability counter screen (AID 2060913); note: nearly all actives have a fitted effect of over 40% in size
Conditions: CRE-bla HEK293T viability, CellTiter-Glo luminescence, 5 h; series mostly up to 92.4 µM; viability change, negative = cytotoxic: at the top concentration
How it was run: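 HEK293T CRE-bla, 2,000 cells/well, 18 h preincubation; cpd in DMSO + NKH477 0.25 uM final, 3 h 37 C/5% CO2; LiveBLAzer 2 h RT, then CellTiter-Glo 30 min RT, luminescence.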
% is set by controls: 0 for no effect and ±100 for the full control effect.

Row | Structure (SMILES) | viability change, negative = cytotoxic | Potency
1 | COC(=O)CSc1cc(N=c2sc(=O)n3n2CCCC3)c(F)cc1Cl | 0.536% | 
2 | CCCCCCCN | -2.71% | 
3 | CCCOc1ccc(S(=O)(=O)N2CCN(CC)CC2)cc1-c1nc2c(CC)n(Cc3ccccn3)nc2c(=O)[nH]1 | 11.6% | 
4 | OC/C(Br)=C(\Br)CO | 9.86% | 
5 | C[C@@H]1C[C@H]2[C@@H]3C[C@H](F)C4=CC(=O)C(Cl)=C[C@]4(C)[C@@]3(F)[C@@H](O)C[C@]2(C)[C@@]1(O)C(=O)CO | -4.52% [at 42.5 µM] | 
6 | Nc1c(Cl)cc(Cl)cc1[N+](=O)[O-] | -11.4% | 
7 | CCN1CCCC1CNC(=O)c1cc(S(=O)(=O)CC)c(N)cc1OC (stereo not given) | 1.24% [at 42.5 µM] | 
8 | Cc1[nH]c(=O)c(C#N)cc1-c1ccc2nccn2c1 | 1.27% [at 42.5 µM] | 
9 | CC1(C)CO[C@@H](CC(=O)O)CN1 | 6.45% [at 42.5 µM] | 
10 | CCCC=O | -0.583% | 
11 | Cc1ccc([N+](=O)[O-])cc1S(=O)(=O)O |  | inactive
12 | Cc1c(N=C=O)cccc1N=C=O | -1.27% | 
13 | CCN(CC)CC(=O)Oc1ccc(NC(C)=O)cc1 | -2.28% [at 42.5 µM] | 
14 | OCCCO | 1.46% | 
15 | Fc1ccc([C@@H]2CCNC[C@H]2COc2ccc3c(c2)OCO3)cc1 | -0.13% [at 42.5 µM] | 
16 | CCCC(=O)OC/C=C(\C)CCC=C(C)C | -0.184% | 
17 | CCCCCCCCCCCCCCCCO |  | inactive
18 | CCC1(c2cnc[nH]2)Cc2ccccc2C1 | 2.02% [at 42.5 µM] | 
19 | CCOC(=O)C1=C[C@]2(CC)CCCN3CCc4c(n1c1ccccc41)[C@@H]32 | -0.897% [at 42.5 µM] | 
20 | CCCCCCCC=O |  | inactive

Row | Structure (SMILES) | viability change, negative = cytotoxic | Potency
21 | CCCCOc1cc(C(=O)NCCN(CC)CC)c2ccccc2n1 | -2.77% [at 42.5 µM] | 
22 | NCCNCCN |  | inactive
23 | CSC(=O)c1cccc2nnsc12 | -1.66% | 
24 | CC(C)(C)N(CCO)CCO | 5.81% | 
25 | COC(=O)c1ccc(C(=O)O)cc1 | -3.47% | 
26 | Nc1ccc([N+](=O)[O-])c(C(F)(F)F)c1 | 10.2% [at 42.5 µM] | 
27 | O=C(O)C(S)C(S)C(=O)O (stereo not given) | -4.64% [at 42.5 µM] | 
28 | CC(CO)(CO)C(=O)O | -0.433% | 
29 | O=C(/C=C/c1ccccc1)NCCO | -8.23% [at 42.5 µM] | 
30 | CN(C)CCCCCCN(C)C | 2.87% | 
31 | O=c1[nH]ncc2ccccc12 | 4.96% | 
32 | O=c1[nH]cnc2ccccc12 | -1.25% | 
33 | Cc1cccc(CN2CCN(C(c3ccccc3)c3ccc(Cl)cc3)CC2)c1 (stereo not given) | -8.6% [at 42.5 µM] | 
34 | CN(C)C(=O)Nc1ccccc1 | -3.31% | 
35 | CCCCCC(CO)CCC (stereo not given) | 6.24% | 
36 | Cc1ccc(O)c(O)c1 | 13.8% | 
37 | CC(C)OCC1CO1 (stereo not given) | 2.73% | 
38 | C=Cc1ccc(C)cc1 |  | inactive
39 | COc1ccccc1C=O | 16.4% | 
40 | COCC(C)OC(C)=O (stereo not given) | 5.43% | 

Assay: cAMP Responsive Elements (CRE) small molecule agonists, cell-based qHTS assay: qHTS cell viability counter screen (AID 2060914);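 note: viability read after 3 h of compound exposure; nearly all actives have a fitted effect of over 50% in size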
Conditions: CRE-bla HEK293T viability, CellTiter-Glo luminescence, 5 h; series mostly up to 92.4 µM; activity change, negative = cytotoxicity: at the top concentration
How it was run: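 CRE-bla HEK293T cells in 10% dialyzed FBS medium were exposed to compounds for 3 h at 37C after 18 h plating. CellTiter-Glo was then added in the same wells, and luminescence was read after 30 min at room temperature.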

Row | Structure (SMILES) | activity change, negative = cytotoxicity | Potency
41 | COC(=O)CSc1cc(N=c2sc(=O)n3n2CCCC3)c(F)cc1Cl | 3.56% | 
42 | CCCCCCCN | 2.95% | 
43 | CCCOc1ccc(S(=O)(=O)N2CCN(CC)CC2)cc1-c1nc2c(CC)n(Cc3ccccn3)nc2c(=O)[nH]1 | 16.9% | 
44 | OC/C(Br)=C(\Br)CO | -1.75% | 
45 | C[C@@H]1C[C@H]2[C@@H]3C[C@H](F)C4=CC(=O)C(Cl)=C[C@]4(C)[C@@]3(F)[C@@H](O)C[C@]2(C)[C@@]1(O)C(=O)CO | 10.6% [at 42.5 µM] | 
46 | Nc1c(Cl)cc(Cl)cc1[N+](=O)[O-] | 2.93% | 
47 | CCN1CCCC1CNC(=O)c1cc(S(=O)(=O)CC)c(N)cc1OC (stereo not given) | 6.14% [at 42.5 µM] | 
48 | Cc1[nH]c(=O)c(C#N)cc1-c1ccc2nccn2c1 | 1.81% [at 42.5 µM] | 
49 | CC1(C)CO[C@@H](CC(=O)O)CN1 | 0.0381% [at 42.5 µM] | 
50 | CCCC=O | 18.7% | 
51 | Cc1ccc([N+](=O)[O-])cc1S(=O)(=O)O |  | inactive
52 | Cc1c(N=C=O)cccc1N=C=O | 14.5% | 
53 | CCN(CC)CC(=O)Oc1ccc(NC(C)=O)cc1 | -0.749% [at 42.5 µM] | 
54 | OCCCO | -2.18% | 
55 | Fc1ccc([C@@H]2CCNC[C@H]2COc2ccc3c(c2)OCO3)cc1 | -0.265% [at 42.5 µM] | 
56 | CCCC(=O)OC/C=C(\C)CCC=C(C)C | 0.62% | 
57 | CCCCCCCCCCCCCCCCO |  | inactive
58 | CCC1(c2cnc[nH]2)Cc2ccccc2C1 | -0.602% [at 42.5 µM] | 
59 | CCOC(=O)C1=C[C@]2(CC)CCCN3CCc4c(n1c1ccccc41)[C@@H]32 | -1.48% [at 42.5 µM] | 
60 | CCCCCCCC=O | -9.82% | 

Row | Structure (SMILES) | activity change, negative = cytotoxicity | Potency
61 | CCCCOc1cc(C(=O)NCCN(CC)CC)c2ccccc2n1 | 0.579% [at 42.5 µM] | 
62 | NCCNCCN | -18.6% | 
63 | CSC(=O)c1cccc2nnsc12 | -1.63% | 
64 | CC(C)(C)N(CCO)CCO | 0.571% | 
65 | COC(=O)c1ccc(C(=O)O)cc1 | -0.792% | 
66 | Nc1ccc([N+](=O)[O-])c(C(F)(F)F)c1 | 0.684% [at 42.5 µM] | 
67 | O=C(O)C(S)C(S)C(=O)O (stereo not given) | -1.55% [at 42.5 µM] | 
68 | CC(CO)(CO)C(=O)O | -12.3% | 
69 | O=C(/C=C/c1ccccc1)NCCO | 13.5% [at 42.5 µM] | 
70 | CN(C)CCCCCCN(C)C | 4.59% | 
71 | O=c1[nH]ncc2ccccc12 | -11.9% | 
72 | O=c1[nH]cnc2ccccc12 | 10% | 
73 | Cc1cccc(CN2CCN(C(c3ccccc3)c3ccc(Cl)cc3)CC2)c1 (stereo not given) | -18.6% [at 42.5 µM] | 
74 | CN(C)C(=O)Nc1ccccc1 | -0.999% | 
75 | CCCCCC(CO)CCC (stereo not given) | 2.8% | 
76 | Cc1ccc(O)c(O)c1 | 8.62% | 
77 | CC(C)OCC1CO1 (stereo not given) | 9.46% | 
78 | C=Cc1ccc(C)cc1 |  | inactive
79 | COc1ccccc1C=O | 0.373% | 
80 | COCC(C)OC(C)=O (stereo not given) | -7.48% | 
